The full list was thinned out, with hits kept by preference.
FECH block: inhibitors of human ferrochelatase, primary screen, biochemical, purified FECH, Ni-mesoporphyrin absorbance; Ferrochelatase, mitochondrial (Homo sapiens), P22830; Ni-mesoporphyrin absorbance 550 nm; calls only at 10 µM (by protocol); actives 3.3% (n = 20,000); AID 1671448, 2021;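 active = enzyme reaction rate more than 3 SD below the solvent-only control wells on the same plate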;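 also: lower slope than DMSO wells means FECH inhibition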
An asterisk follows results filed as active; i = inactive; + = active, no number.

SMILES | FECH block
NC(=O)c1ccc(NC(=O)c2cccn(Cc3cccc(Cl)c3)c2=O)cc1 | i
Cc1nc(CNC(C)Cn2cncn2)cs1 (configuration not stated) | i
CCCc1nnc(NC(=O)CN2C[C@@H]3C[C@H](C2)c2cccc(=O)n2C3)s1 | i
NC(=O)c1ccccc1NC(=O)c1cccn(Cc2cccc(Cl)c2)c1=O | i
O=C(Nc1ccon1)c1cccn(Cc2cccc(Cl)c2)c1=O | +

From PubChem BioAssay
